# Compounds with a hit are over-represented: about 18% of the library has one in this group of screens.
# DT40 TDP1 no CPT – qHTS for Inhibitors of human tyrosyl-DNA phosphodiesterase 1 (TDP1): qHTS in cells in absence of CPT. DT40 Tdp1-/- hTDP1 cells, no CPT, ATP luminescence, 48 h. Potency, µM (top dose mostly 46.2 µM), without a hit: top-dose activity change, negative = growth inhibition, most hits filed as inhibitors. AID 686978, 2013. actives 15% (n = 420,000); further: potency means the concentration at half of the fitted maximal effect; on the % scale 0 is the no-effect control and ±100 the full control effect; nearly all actives have a fitted effect of over 55% in size
#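 Compound effects on proliferation are scored in DT40 Tdp1-/-;hTDP1 cells in the absence of CPT. ATP levels (CellTiter-Glo luminescence) are recorded after a ≥48 hr, 37 °C incubation.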
# IL1B secr inh – blocks inflammasome-driven IL-1 beta release; THP-1 LPS/ATP IL-1B secretion, AlphaLISA, 16 h; stronger effect = lower value; activity change, % at 57.5 µM; actives 4.7% (n = 360,000); in the data active means activity change below about -50%; inconclusive means mostly about -30% to -49%; further: on the % scale 0 is the no-effect control and ±100 the full control effect
#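 THP-1 cells pretreated 1 hr with compounds (up to 57.5 uM final), then stimulated with LPS (250 ng/mL final) plus ATP (1.25 mM final); secreted IL-1B measured by AlphaLISA after 16 hr, decreased signal indicating inhibition.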
# HepG2 viability – counter-screen for TGF-b inhibitors: cytotoxicity in HepG2 cells; HepG2 CAGA-GFP viability, ATP luminescence, 18 h; Potency, µM (titrated, usually from 46.1 µM), without a hit: at the top dose activity change, negative = cytotoxicity, most hits filed as cytotoxic; actives 0.76% (n = 410,000); AID 588856; further: potency means the concentration at half of the fitted maximal effect
#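 CellTiter-Glo luminescence gave cytotoxicity after 18 hours at 37 degrees C. The cells were HepG2 CAGA-GFP in 1% FBS DMEM, stimulated with 500 pg/mL TGF-beta after compound addition. %Activity was normalised to no-cell wells (complete cell-killing) and DMSO (no toxicity), and curves were fitted and classified.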
# TGFb inhibitor – inhibitors of TGF-b signaling | actives 1.2% (n = 410,000) | HepG2 CAGA-GFP TGF-b/SMAD3 reporter, GFP fluorescence, 18 h; TGF-beta stimulated, 500 pg/mL final | Potency, µM (top dose mostly 46.1 µM), for inactives: top-dose activity, negative = inhibition, hits mostly inhibitors; further: potency means the concentration at half of the fitted maximal effect; on the % scale 0 is the no-effect control and ±100 the full control effect; nearly all actives have a fitted effect of over 65% in size
#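 Read-out: total well GFP (ex488/em500-530) summed from mean per-cell fluorescence. Cells: HEPG2 CAGA-GFP, 1% FBS DMEM, 18 h at 37 degrees C with 500 pg/mL final TGF-beta. Unstimulated wells served as the full-inhibition control; stimulated DMSO wells = 0%.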
# TDP1 cell CPT – DT40-hTDP1 cell growth loss with CPT; Potency, µM (series often up to 46.2 µM), without a hit: at the top dose activity change, negative = growth inhibition, hits mostly inhibitors; actives 12% (n = 420,000); AID 686979; chicken DT40 Tdp1-/-;hTDP1 cells + 20 nM CPT, ATP luminescence, 48 h; further: potency means the concentration at half of the fitted maximal effect; on the % scale 0 is the no-effect control and ±100 the full control effect; nearly all actives have a fitted effect of over 55% in size
#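 Chicken DT40 Tdp1-/- cells stably complemented with human TDP1 were seeded at 400 cells/well in medium containing 20 nM camptothecin, exposed to pin-transferred compounds, and grown at 37 °C for at least 48 hr. Viability was read as ATP luminescence.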
# TDP1 block – blocks human tyrosyl-DNA phosphodiesterase 1 | Potency, µM (titrated, usually from 130 µM), for the others: at the top dose activity change, negative = inhibition, hits mostly inhibitors | recombinant TDP1, AlphaScreen DNA substrate cleavage | Q9NUW8 | AID 485290 | actives 0.28% (n = 350,000); further: potency means the concentration at half of the fitted maximal effect; on the % scale 0 is the no-effect control and ±100 the full control effect; nearly all actives have a fitted effect of over 40% in size
# Target sequence (Q9NUW8 whole entry, looked up): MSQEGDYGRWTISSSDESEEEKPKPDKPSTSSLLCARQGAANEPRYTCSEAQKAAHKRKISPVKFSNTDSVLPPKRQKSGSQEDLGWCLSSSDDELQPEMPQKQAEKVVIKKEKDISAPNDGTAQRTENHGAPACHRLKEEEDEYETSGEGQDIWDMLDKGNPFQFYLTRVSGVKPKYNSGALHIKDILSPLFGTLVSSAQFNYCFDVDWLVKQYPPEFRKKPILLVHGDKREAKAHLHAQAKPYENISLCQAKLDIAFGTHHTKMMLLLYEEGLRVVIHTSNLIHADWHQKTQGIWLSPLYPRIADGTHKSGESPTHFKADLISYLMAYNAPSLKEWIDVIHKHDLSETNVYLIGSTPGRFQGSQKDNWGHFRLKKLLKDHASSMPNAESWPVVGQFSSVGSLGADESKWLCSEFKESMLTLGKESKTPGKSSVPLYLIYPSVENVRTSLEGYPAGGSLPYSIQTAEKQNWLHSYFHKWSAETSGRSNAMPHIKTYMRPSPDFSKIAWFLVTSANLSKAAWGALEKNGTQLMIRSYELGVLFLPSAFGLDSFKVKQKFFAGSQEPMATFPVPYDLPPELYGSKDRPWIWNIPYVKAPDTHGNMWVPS
#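 Here, a 5' biotin and 3' phosphotyrosine-FITC DNA oligonucleotide reports Tdp1 activity: intact substrate bridges AlphaScreen beads, while cleavage leaves a 3' phosphate and drops signal. All incubations at room temperature.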
# * marks the source's active call; other numbers are inactive results; ? = inconclusive; nt = no result shown; ! = a repeat was not active; [ ] = another dose, or the depositor's remark. Unless noted, the call rests on the fitted dose curve; in most records, active means well fitted curve in the direction sought with a large enough effect; inconclusive means small, poorly fitted or top-dose-only effect, or another doubt; inactive means no such curve, though single readings can be large; an effect the other way counts as inactive or inconclusive.
SMILES,DT40 TDP1 no CPT,IL1B secr inh,HepG2 viability,TGFb inhibitor,TDP1 cell CPT,TDP1 block
COc1ccc(CN(C(C)=O)c2ccccc2C(=O)O)cc1,26%,0,3%,10%,0%,-3%
CSCCC1NC(=O)N(CC(=O)Nc2cc(C)on2)C1=O (configuration not stated),15%,9,13%,8%,-4%,0%
Cc1ccc(-c2csc3ncnc(-n4cnc5ccccc54)c23)cc1,18µM*,?,-29%,3%,?,5%
CCCC[C@@H]1CNCCN1CC1(c2ccccc2)CC1,12µM*,?,-21%,17%,12µM*,2%
CCCCn1c(SCC(=O)Nc2cccc(OC)c2)nc2ccsc2c1=O,?,nt,-26%,0%,?,6%
COc1ccc(NC(=O)CSc2nc(-c3ccco3)cc(C(F)(F)F)n2)cc1,8.2µM*,nt,-7%,4%,?,-3%
COC(=O)C1=C(C)N(Cc2ccccc2)C(=NCc2cc(OC)c(OC)c(OC)c2)N[C@H]1c1cccc(F)c1,8.2µM*,?,-42%,?,12µM*,nt
O=C(NCC(c1cccnc1)N1CCc2ccccc21)c1ccc(Cl)cc1 (configuration not stated),12µM*,nt,-25%,?,10µM*,5%
CCc1[nH]nc2c1C(C1C=CCCC1)C(C#N)=C(N)O2 (configuration not stated),21µM*,-54*,-49%,?,23µM*,7%
Cc1c(Cl)cccc1S(=O)(=O)Nc1ccnn1C,-6%,23,-151%,-10%,-1%,4%
O=C(Nc1ccc(Cl)c(Cl)c1)OCCNC(=O)c1cccc(Cl)c1,12µM*,-14,-28%,?,6.5µM*,5%
CCCn1c(N)c(C(=O)CSc2n[nH]c(-c3ccc(C)cc3)n2)c(=O)[nH]c1=O,-17%,24,0%,0%,?,6%
CCOc1ccc(CCNc2nc3ccccc3n3cnnc23)cc1OCC,18µM*,5,8%,-1%,?,nt
CC(=O)c1c(O)c(C)c(O)c2c1OC1=CC(=O)C(C(C)=O)C(=O)[C@@]12C (some centres not stated),?,3,-7%,-17%,18µM*!,-9%[56.1 µM]
Cc1ccc(NS(=O)(=O)c2cc([N+](=O)[O-])ccc2NNC(=S)Nc2cccc(Cl)c2)c(C)c1,?,-22,-86%,?,?,-3%
Cc1ccc(S(=O)c2ccc([N+](=O)[O-])c3nonc23)cc1 (configuration not stated),3.3µM*,?,-49%,?,2.6µM*,nt
COc1ccc(NC(=O)C2=C(C)Nc3ncnn3C2c2sccc2C)cc1 (configuration not stated),7%,nt,9%,33%,0%,4%
Cc1cc(NC(=O)CSc2nnc(-c3ccc(O)cc3)o2)no1,-2%,0,-4%,8%,7%,1%
O=C(CC(c1ccccc1)c1cc(Cl)ccc1O)NCCCN1CCOCC1 (configuration not stated),3%,-10,-21%,?,-11%,nt
CCn1c(SCC(=O)N/N=C/C(C)=C/c2ccco2)nnc1-c1ccccc1,?,-25,-2%,27%,2%,nt
COc1ccc(N2CCCn3c2nc2c3c(=O)n(CCc3ccccc3)c(=O)n2C)cc1,15µM*,-24,-28%,2%,?,2%
O=c1c2ccccc2sn1-c1ccc(S(=O)(=O)N2CCCC2)cc1,5.2µM*,-102*,-12%,-7%,3.3µM*,6%
CCC(=C(c1ccc(OC)cc1)c1ccc(OC)cc1)c1cn(CC(O)CN(CCO)CCO)c2ccccc12 (configuration not stated),21µM*,?,-125%,?,?,5%
Cc1cnn(-c2nc(-c3cccs3)cc(C(F)(F)F)n2)c1,?,-10,-4%,4%,?,-7%
CCOC1CCCc2oc(-c3ccc(OC)cc3)c(C#CCCO)c21 (configuration not stated),16µM*,nt,nt,nt,?,nt

# Source: PubChem
